Test results reported in the supplement of paper PMC6555819.

Legend:
Assay in all cases: PBM binding z-score (relative to random genomic background probes); higher = stronger binding; sequences stand for … in GC…GCGATTGACAGCGTAGAATGAAGG
[1] = system: FXR:RXRa (NR concentration 270 nM, RXRa partner concentration 90 nM)
Summary of the method: (§1)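 Ligand-free nuclear receptor dimers were bound for 1 h to custom Agilent 4×180K protein-binding microarrays. Detection used antibodies against each partner (one per run). Binding z-scores rest on regression-normalized fluorescence, with random background probes as the reference.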

[2] = system: LXRa:RXRa (NR concentration 270 nM, RXRa partner concentration 90 nM)
Summary of the method: as §1

[3] = system: LXRa homodimer (NR concentration 270 nM)
Summary of the method: as §1

[4] = system: LXRb:RXRa (NR concentration 270 nM, RXRa partner concentration 90 nM)
Summary of the method: as §1

[5] = system: LXRb homodimer (NR concentration 270 nM)
Summary of the method: as §1

[6] = system: PPARa:RXRa (NR concentration 270 nM, RXRa partner concentration 90 nM)
Summary of the method: as §1

[7] = system: PPARg:RXRa (NR concentration 180 nM, RXRa partner concentration 90 nM)
Summary of the method: as §1

[8] = system: PPARg:RXRa 270nM:90nM, anti-RXR (NR concentration 270 nM, RXRa partner concentration 90 nM)
Summary of the method: as §1

[9] = system: PPARg:RXRa 30nM:10nM, anti-RXR (NR concentration 30 nM, RXRa partner concentration 10 nM)
Summary of the method: as §1

[10] = system: PPARg:RXRa 90nM:30nM, anti-RXR (NR concentration 90 nM, RXRa partner concentration 30 nM)
Summary of the method: as §1

Sequence	PBM binding z-score [1]	PBM binding z-score [2]	PBM binding z-score [3]	PBM binding z-score [4]	PBM binding z-score [5]	PBM binding z-score [6]	PBM binding z-score [7]	PBM binding z-score [8]	PBM binding z-score [9]	PBM binding z-score [10]
TCTCGGAGGACACGAGGGTCAGAGCTTTCCAGAG	0.856	0.365	-0.438	0.47	-1.32	1.46	0.145	1.07	1.75	1.17
GCGACTGGGGCTTCAGCAGGTTACCATAACTTAA	-0.296	-0.21	-0.373	0.63	-0.572	0.478	-0.166	-0.624	-0.435	-0.762
ATATGTAGGTTATCGGGTCGTTCAGTTTGCGCAT	1.16	1.68	0.76	1.73	0.781	3.79	5	4.95	2.24	4.25
CAAACTAGGTCAAAGTCAAAGTCGGTTTGTGCCA	4.66	3.77	0.899	2.64	1.02	5.18	8.68	7.7	6.17	8.03
CCTATTAGTTGACCATAAGGGCAACCGTAGCTCG	0.644	0.364	0.502	0.478	0.7	0.679	0.376	0.487	0.0256	0.357
ACAAGCAGGCCAAGTTTGGGTCACTCAAACAAAG	0.226	0.181	-0.641	0.53	-0.924	1.51	0.101	0.443	-0.289	0.124
CCTACTAGTTGACCATAAGGGCAACCGAAGCTCG	0.832	0.281	0.276	0.306	0.518	0.516	0.418	0.311	-0.164	0.0805
ACAGACAGGTGAGTGAAGCTAACTCAGCTGGACG	-0.673	-0.375	-0.787	-0.865	-0.79	-0.342	0.546	-0.404	-0.443	-0.258
TGTCACAGTTCAAAGGTAACGTAAGTATCCACAC	4.13	3.82	0.785	2.87	0.361	4.26	4.43	4.67	1.68	3.69
TCTATTAGTTTAAGGGCAACCGACGAGTCCGTTT	1.36	1.32	0.766	1.32	0.433	1.33	0.0687	2.32	3.91	3.18
TCGAGTAGGTTACCAATGGAGCATTCAGCTTTCT	-0.291	0.37	-0.758	-0.00248	-1.32	0.92	0.264	1.16	1.33	1.08
CCTTACGGGTCACGAGGTTAAAGCACGACGAGCG	7.54	4.81	0.696	4.3	0.192	6.28	7.86	7.25	3.78	6.28
TCTATTTGTTGAAGGGCAACCGACGAGTCCGTTT	0.938	1.22	0.754	0.891	1.45	0.93	0.0466	2.21	3.99	3.24
TCTCGGAGGACACGAAGGTCACAGCTTTCCAGAG	2.69	2.82	1.52	2.65	-0.279	3.64	1.64	3.1	2.74	2.74
GGAACGAGGGCAAGTTGATAGCCGAGTTTGATGG	0.943	0.357	-0.311	0.355	-0.62	1.94	0.924	1.09	-0.224	0.405
TAGCCTAGGTCAGGCGGGCCAGTATAGTGTCGGC	1.07	0.958	-0.477	0.401	-0.892	1.55	0.363	0.51	-0.814	-0.109
TTACCAAGGTGAAGGTGGTTGATCCCTCTGTAGA	0.468	0.457	-0.29	0.0076	-0.769	1.41	0.605	1.37	0.889	1.13
TCACATAGGTAAAGGTGAAAGTCGAACGATATGA	1.25	1.8	0.139	1.69	-0.00674	3.07	2.67	3.48	4.04	3.75
GGAACGAGGGCATGTTGATAGCAGAGTTTGATGG	0.438	-0.0957	0.0371	0.12	-0.293	0.843	0.848	0.668	0.0112	-0.104
TCATATAGGTAATACAGGTGAAACTCGGCATCTA	1.07	1.41	0.63	1.14	0.362	2.28	1.85	2.56	3.88	3.33
CGTCCAATGTCAGCAGGTCAGTGAAAGCGACGTG	0.418	0.255	-0.0257	0.392	-0.161	1.22	0.115	0.0995	-0.882	-0.158
CCTGCTAGGTCAGTGGTCAGCTAAAGCAGCTCGC	0.953	0.472	-0.482	0.299	-0.638	1.39	1.53	2.58	0.178	1.59
CTCGAAAGGTCGTACTCAGGTGAGTATACCAAAC	5.55	4	0.513	3.59	0.9	4.59	2.86	3.85	1.33	2.46
